These results are taken from publication PMC12431657, “Discovery and mechanistic insights of dibenzoylmethane as a broad spectrum inhibitor of coronavirus” (PLOS Pathogens, 2025).

Like-named read-outs stand apart in the source and are kept apart here. In all, about 3,300 compounds went through this assay and about 95 (3%) showed an effect of 50% or more. Many of the other results were omitted from the sample, so strong results are more common in it than they were. Peptide text beside a SMILES is read from it.

This test deals with HCoV-229E. Further details: species or system Huh-7; HTS, protection from HCoV-229E induced cell death, luminescent cell viability (CellCounting-Lite 2.0), inhibition rate. To be noted: 24 h post infection, 1 h compound pre-incubation, 10 µM, inhibitor.

With `O=C1O[C@H]([C@@H](O)CO)C(O)=C1O` [L-Ascorbic acid], the “229E Inhibition rate” value (229E Inhibition rate, 24 h) was 17.7%.
Regarding `OC[C@H]1O[C@@](CO)(O[C@H]2O[C@H](CO[C@@H]3O[C@H](CO)[C@@H](O)[C@H](O)[C@H]3O)[C@@H](O)[C@H](O)[C@H]2O)[C@@H](O)[C@@H]1O` [Gentianose], the “229E Inhibition rate” value came out at 0%.
On to `OC[C@H]1O[C@H](OC[C@H]2O[C@H](O[C@]3(CO)O[C@H](CO)[C@@H](O)[C@@H]3O)[C@H](O)[C@@H](O)[C@@H]2O)[C@H](O)[C@@H](O)[C@H]1O` [Raffinose], for which the “229E Inhibition rate” value came out at 52.1%.
Same read-out and setting: the same measure for `OC[C@H]1O[C@H](OC[C@H]2O[C@H](OC[C@H]3O[C@H](O[C@]4(CO)O[C@H](CO)[C@@H](O)[C@@H]4O)[C@H](O)[C@@H](O)[C@@H]3O)[C@H](O)[C@@H](O)[C@H]2O)[C@H](O)[C@@H](O)[C@H]1O` [Stachyose (tetrahydrate)]: 43.8%; for `C=C(C)[C@@H]1CC[C@]2(C(=O)O[C@@H]3O[C@H](CO[C@@H]4O[C@H](CO)[C@@H](O[C@@H]5O[C@@H](C)[C@H](O)[C@@H](O)[C@H]5O)[C@H](O)[C@H]4O)[C@@H](O)[C@H](O)[C@H]3O)CC[C@]3(C)[C@H](CC[C@@H]4[C@@]5(C)CC[C@H](O[C@@H]6OC[C@H](O)[C@H](O)[C@H]6O[C@@H]6O[C@@H](C)[C@H](O)[C@@H](O)[C@H]6O)[C@@](C)(CO)[C@@H]5CC[C@]43C)[C@@H]12` [Pulchinenoside C]: 12.2%; for `C=C1C(=O)O[C@@H]2C[C@@]3(C)CCCC(=C)[C@@H]3C[C@H]12` [Isoalantolactone]: 20.6%.
Take `CC1=C2C(=O)O[C@@H](c3ccoc3)[C@]2(C)CCC1` [Fraxinellone]: the “229E Inhibition rate” value stood at 13.5%.
As for `C[C@@H]1C[C@H]2OC(=O)[C@@]3(C)CCC[C@@](C)([C@@H]23)[C@@]1(O)CCc1ccoc1` [Marrubiin], the “229E Inhibition rate” value is recorded as 59.8%.
Turning to `C[C@@H](O)[C@@H](C)O` [2,3-Butanediol], the “229E Inhibition rate” value (229E Inhibition rate, 24 h) is 20.3%.
Regarding `O=C(CCCCCCCCc1ccc(O)c(O)c1)c1c(O)cccc1O` [Malabaricone C], the “229E Inhibition rate” value was 42.8%.
On the same count and under the same terms, the same measure for `O=c1c(-c2ccc(O)cc2)coc2cc(O)cc(O)c12` [Genistein]: 17.6%.
Take `CC(C)=CCc1c(-c2ccc(O)cc2O)oc2c(CC=C(C)C)c(O)cc(O)c2c1=O` [Mulberrin]: the “229E Inhibition rate” value is given as 20.6%.
Regarding `CC(C)=CCc1cc(-c2coc3cc(O)cc(O)c3c2=O)cc(O)c1O` [Glycyrrhisoflavone], the “229E Inhibition rate” value is listed as 62.7%.
As for `CC(C)=CCc1c(O)cc(O)c2c(=O)cc(-c3ccc(O)cc3)oc12` [Licoflavone C], the “229E Inhibition rate” value was 28.1%.
For `CC(C)=CCc1c(O)cc(O)c2c(=O)c(-c3ccc(O)cc3)coc12` [Lupiwighteone], the “229E Inhibition rate” value was 63.8%.
In the case of `CC(C)=CCc1c(O)ccc(-c2coc3cc(O)cc(O)c3c2=O)c1O` [Licoisoflavone A], the “229E Inhibition rate” value is 0%.
`COc1cc2c(cc1OC)-c1cc3ccc4c(c3c(=O)n1CC2)OCO4` [8-Oxoepiberberine]: the “229E Inhibition rate” value came to 17.9%.
For the compound `O=C(O)C1CCCCN1O` (stereo not shown) [N-Hydroxypipecolic acid], the “229E Inhibition rate” value amounted to 19%.
`COC(=O)[C@@]1(C)CC[C@]2(C(=O)O)CC[C@]3(C)C(=CC[C@@H]4[C@@]5(C)C[C@H](O)[C@H](O)[C@@](C)(CO)[C@@H]5CC[C@]43C)[C@@H]2C1` [Phytolaccagenin]: the “229E Inhibition rate” value stood at 22.3%.
`CC[C@H](C)[C@H](N)C(=O)N[C@@H](C)C(=O)N[C@@H](CCCN=C(N)N)C(=O)N[C@@H](CCCN=C(N)N)C(=O)N[C@@H](Cc1cnc[nH]1)C(=O)N1CCC[C@H]1C(=O)N[C@@H](Cc1ccc(O)cc1)C(=O)N[C@@H](Cc1ccccc1)C(=O)N[C@@H](CC(C)C)C(=O)O` [Kinetensin] (H-IARRHPYFL-OH): the “229E Inhibition rate” value stood at 56.1%.
Regarding `CC(C)[C@H](NC(=O)[C@H](CC(=O)O)NC(=O)[C@H](CCCCN)NC(=O)[C@@H](N)CCCN=C(N)N)C(=O)N[C@@H](Cc1ccc(O)cc1)C(=O)O` [Thymopentin] (H-RKDVY-OH), where the note is “229E Inhibition rate, 24 h”, the “229E Inhibition rate” value is reported as 21.6%.
Regarding `CSCC[C@H](NC(=O)[C@H](CC(C)C)NC(=O)CNC(=O)[C@H](Cc1ccccc1)NC(=O)[C@H](Cc1ccccc1)NC(=O)[C@H](CCC(N)=O)NC(=O)[C@H](CCC(N)=O)NC(=O)[C@@H]1CCCN1C(=O)[C@H](CCCCN)NC(=O)[C@@H]1CCCN1C(=O)[C@@H](N)CCCN=C(N)N)C(N)=O` [Substance P], the “229E Inhibition rate” value is 0%.
The same measure, in the same setting: with `N[C@H](CC(=O)O)C(=O)O` [(-)-Aspartic acid] the figure was 9.6%; with `Cc1c(N)nc([C@H](CC(N)=O)NC[C@H](N)C(N)=O)nc1C(=O)N[C@H](C(=O)N[C@H](C)[C@@H](O)[C@H](C)C(=O)N[C@H](C(=O)NCCc1nc(-c2nc(C(=O)NCCC[S+](C)C)cs2)cs1)[C@@H](C)O)[C@@H](O[C@@H]1O[C@@H](CO)[C@@H](O)[C@H](O)[C@@H]1O[C@H]1O[C@H](CO)[C@@H](O)[C@H](OC(N)=O)[C@@H]1O)c1cnc[nH]1` [Bleomycin (sulfate)], 12.9%; with `CC(C)=CCC[C@H](C)CC=O` [(S)-(-)-Citronellal], 6.7%.
Turning to `C[C@@H]1CC[C@@]2(OC1)O[C@H]1C[C@H]3[C@@H]4CC=C5C[C@@H](O)C[C@@H](O[C@@H]6O[C@H](C)[C@H](O)[C@H](O[C@@H]7OC[C@@H](O)[C@H](O)[C@H]7O)[C@H]6O[C@@H]6O[C@@H](C)[C@H](O)[C@@H](O)[C@H]6O)[C@]5(C)[C@H]4CC[C@]3(C)[C@H]1[C@@H]2C` [Ophiopogonin D'], where the note is “229E Inhibition rate, 24 h”, the “229E Inhibition rate” value was 6.6%.
With `C[C@@H]1CC[C@@]2(OC1)O[C@H]1C[C@H]3[C@@H]4CC=C5C[C@@H](O)C[C@@H](O[C@@H]6O[C@H](C)[C@H](O)[C@H](O[C@@H]7OC[C@@H](O)[C@H](O)[C@H]7O)[C@H]6O[C@@H]6O[C@H](CO)[C@@H](O)[C@H](O)[C@H]6O)[C@]5(C)[C@H]4CC[C@]3(C)[C@H]1[C@@H]2C` [Saponin C, from Liriope muscari], the “229E Inhibition rate” value is 0%.
`C[C@@H]1CC[C@@]2(OC1)O[C@H]1C[C@H]3[C@@H]4CC=C5C[C@@H](O)C[C@@H](O[C@@H]6O[C@H](C)[C@H](O)[C@H](O[C@@H]7OC[C@@H](O)[C@H](O)[C@H]7O)[C@H]6O[C@@H]6O[C@@H](C)[C@H](O)[C@@H](O)[C@H]6O)[C@]5(C)[C@H]4CC[C@]3(C)[C@H]1[C@@H]2C` [Ophiopogonin D]: for the setting “229E Inhibition rate, 24 h”, the “229E Inhibition rate” value was 50.3%.
